Test results published in ChEMBL document CHEMBL1157539, “Thousands of chemical starting points for antimalarial lead identification” (Nature, 2010).
Values joined by “and” are separate entries in the source; they are usually repeats but may differ in a detail not shown here. Identical values can stand only once. Out of some 13,000 compounds screened, fewer than 10 showed an effect of 50% or more. These entries were drawn from the full list.

system: Plasmodium falciparum; assay: GSK_TCMDC: Inhibition of Plasmodium falciparum 3D7 LDH activity, using an LDH reporter assay. Test compounds present at 2uM; format: functional, organism-based

SMILES	inhibition
c1ccc(-c2ccc(-c3csc(Nc4ccncc4)n3)cc2)cc1	3%
Cc1ccc2nc(C)cc(N/N=C/c3ccc([N+](=O)[O-])o3)c2c1	0%
O=C(Nc1ccsc1)Nc1cccc(-c2cccc(-c3nc4cc(F)ccc4[nH]3)c2)c1	2%
OCC(c1ccccc1)n1c(COc2ccc(Cl)cc2)nc2c(OCCCN3CCCCC3)cccc21 (centres undefined)	0%
CCN1CCC(N(Cc2ccc(-c3ccc(C(F)(F)F)cc3)cc2)C(=O)Cn2c(CCc3cccc(F)c3F)cc(=O)c3c2CCCC3)CC1	0%
COc1ccc2c(NN=Cc3cccc(F)c3)ccnc2c1	0%
N#Cc1ccc(N2CCN(Cc3cccc(-c4ccc(-c5nc6cc(C(F)(F)F)ccc6[nH]5)cc4)c3)CC2)nc1	0%
Nc1nc(N)c2c(ccc3[nH]c(-c4ccccc4Cl)nc32)n1	0%
C=CCc1cccc(OC)c1OCCCON1C(=N)N=C(N)NC1(C)C	0%
CC(C)CCn1c(Sc2ccc(C#N)c([N+](=O)[O-])c2)nnc1-c1ccc(Cl)cc1	0%
Cc1n[nH]c2ccc(-c3ccc4nccc(N5CCC(N)CC5)c4c3)cc12	0%
CCOc1ccc2c(=NN=Cc3ccccc3F)cc(C)[nH]c2c1	0%
COc1cc(CN=C(S)NN=C(C)c2ccccn2)cc(OC)c1OC	0%
COc1ccc2c(c1)CC(C)(C)NC2CCCCCCCCC1NC(C)(C)Cc2cc(OC)ccc21 (centres undefined)	0%
CCCC(=O)c1cnc2c(OCCCc3c[nH]cn3)cccc2c1Nc1c(C)cccc1C	3%
CC[C@H](N/C(=N\c1ccc(-c2ccccc2)cc1)Nc1ccc(C#N)cc1O)c1ccccc1	4%
COc1c(Br)cc(Br)cc1-c1ccc(CN2CC3CCC2CC3)[nH]1	0%
CCCCCCN1CCC(NCc2ccc(Cl)cc2)CC1	0%
COc1cc(NC(=O)c2sc(-c3ccc(Cl)cc3)cc2NC(=O)c2cccc(N(C)C)c2)ccc1OCCN1CCCC1	0%
CCN(C1CCCCC1)S(=O)(=O)c1ccc(OC)c(N2CCN(C(=O)C(Cl)(Cl)Cl)CC2)c1	3%
O=C(NCCCN1CCOCC1)c1cccc(Nc2nccc(Nc3ccc(Oc4ccccc4)cc3)n2)c1	0%
CCC(=O)N(c1ccccc1)C1CCN(CCCC(NC(=O)c2cc(C(F)(F)F)cc(C(F)(F)F)c2)c2ccc(Cl)c(Cl)c2)CC1 (centres undefined)	0%
O=C(/C=C/c1ccc(-c2nc3ccc(Cl)cc3[nH]2)cc1)NC1CCN(Cc2ccccc2)CC1	0%

SMILES	inhibition
CN(C)c1ccc(-c2csc(C(=O)NC3CCN(CCC(C)(C)C)C3)c2)cc1 (centres undefined)	2%
NC(=O)c1cccc(C(=O)Nc2cccc(-c3cccc(-c4nc5cc(F)ccc5[nH]4)c3)c2)c1	1%
Cc1ccc(Cl)c2sc(N3CCN(C(=O)c4ccc([N+](=O)[O-])o4)CC3)nc12	0%
O=C(c1ccc([N+](=O)[O-])o1)N1CCN(c2nc3c(F)cc(F)cc3s2)CC1	0%
O=C(/C=C/c1ccc(I)cc1)NCCCCCN1CCC(c2c[nH]c3ccc(O)cc23)CC1	2%
CN1CCN(CC(=O)Nc2cccc(-c3ccc(-c4nc5cc(F)ccc5[nH]4)cc3)c2)CC1	6%
CCN(CC)CCN(CCN(CC)CC)c1ccc(-c2nc3cc(Cl)c(Cl)cc3[nH]2)cc1	2%
Cc1ccc(-c2nc3cc(C(=O)NC4CCC(N5CCCc6ccc(C#N)cc6C5)CC4)ccc3[nH]2)cc1 (centres undefined)	0%
CN(CCc1ccccn1)Cc1ccc(-c2ccc(-c3nc4ccccc4[nH]3)s2)cc1	6%
CC(C)(C)OC(=O)NCc1ccc(Nc2nnc(-c3cccc(C(=O)NCCC(c4ccccc4)c4ccccc4)c3)o2)cc1	0%
FC(F)(F)c1ccc2[nH]c(-c3cccc(-c4ccc(CNCC5CCCO5)cc4)c3)nc2c1 (centres undefined)	0%
NCC1CCCN1Cc1cccc(-c2ccc(-c3nc4cc(C(F)(F)F)ccc4[nH]3)s2)c1 (centres undefined)	0%
O=c1sn(-c2csc3ccccc23)c2ccccc12	0%
COc1cc(NC(=O)C(c2ccc(Cl)cc2)C(C)C)cc(OC)c1 (centres undefined)	0%
CC1(C)NC(N)=NC(=N)N1OCCCc1c(Cl)cccc1Cl	3%
Cn1cc(Br)c(-c2cccc(Nc3ccnc4cc(-c5nccs5)ccc34)c2)n1	0%
CC1(C)[C@H]2CC[C@@H](CNc3nc(NCCc4c[nH]cn4)nc(Nc4ccc(Oc5ccccc5)cc4)n3)[C@@H]1C2	3%
O=C(CC1NC(=O)c2ccccc21)Nc1ccc(-c2ccc(-c3nc4cc(C(F)(F)F)ccc4[nH]3)cc2)cc1 (centres undefined)	0%
CC(C)CNCc1ccc(-c2cccc(-c3nc4ccccc4[nH]3)c2)cc1	0%
Cc1cc2ccccc2n1CC(=O)N1CC(C(=O)N2CCCCC2)Oc2ccccc21 (centres undefined)	2%
CC1(C)CCC(C)(C)c2c1ccc(C1CCN(CCCCNC(=O)c3ccc(-c4ccc(C#N)cc4)cc3)CC1)c2O	7%
c1cc(-c2ccc(CN3CCN(c4ccncc4)CC3)cc2)cc(-c2nc3ccccc3[nH]2)c1	0%
FC(F)(F)c1ccc2[nH]c(-c3ccc(-c4ccc(CNCc5cnn(-c6ccccc6)n5)cc4)cc3)nc2c1	0%

SMILES	inhibition
OCc1ccc(-c2cncc(Nc3cccc(Cl)c3)c2)cc1	0%
CNCCNCc1ccc(-c2ccc(-c3nc4cc(F)ccc4[nH]3)s2)cc1	2%
CC(C)CCNC(=N)Nc1ccc(OCCCCCOc2ccc(NC(=N)NCCC(C)C)cc2)cc1	6%
CCOC(=O)c1ccc(NC(=O)Nc2cccc(-c3cccc(-c4nc5cccc(C)c5[nH]4)c3)c2)cc1	0%
CC(=NNc1nc2ccccc2s1)c1ccccn1	0%
Cn1cccc1C(=O)C(=O)Nc1ccc(-c2ccc(-c3nc4cc(F)ccc4[nH]3)cc2)cc1	0%
COC(=O)c1cccc(CNCc2cccc(-c3cccc(-c4nc5cc(C(F)(F)F)ccc5[nH]4)c3)c2)c1	6%
COc1ccc2nccc(N/N=C/c3cccc([N+](=O)[O-])c3)c2c1	0%
CC(Cl)=CCc1c(C)nc2c(ccc3ccccc32)c1O	8%
Cc1cccc2nc(-c3ccc(-c4cccc(NC(=O)Nc5ccccc5)c4)cc3)[nH]c12	9%
CCOc1ccc2[nH]c(C)cc(=NN=Cc3cccc(F)c3)c2c1	0%
COc1ccc2nc3cc(Cl)ccc3c(NCCCCCCNc3c4ccc(Cl)cc4nc4ccc(OC)cc34)c2c1	0%
c1ccc(-c2ccc(CNCc3ccc(-c4cccc(-c5nc6ccccc6[nH]5)c4)cc3)s2)nc1	0%
CN(C)c1ccc(CN2CCCCC(NC(=O)c3cc(-c4ccccc4Cl)cs3)C2)cc1 (centres undefined)	0%
N=C(N)Nc1ccc(CCc2ccc(NC(=N)N)cc2)cc1	0%
COc1ccc2nccc([C@@H](O)CN3CCC(NC(=O)/C=C/c4ccc5ccccc5n4)CC3)c2c1	1%
N#Cc1ccc(N/C(=N\c2ccc(-c3ccccc3)cc2)NCCc2c[nH]c3ccccc23)c(O)c1	6%
Cc1cccc2nc(-c3cccc(-c4ccc(CNCCNC(=O)c5ccnn5C)cc4)c3)[nH]c12	0%
NC1CCCN(Cc2ccc(-c3ccc(-c4nc5cc(F)ccc5[nH]4)s3)cc2)C1 (centres undefined)	1%
COc1ccccc1CCNc1nc(C)cc(N[C@@H](Cc2ccccc2)C(=O)NCCOc2ccccc2)n1	4%
O=C(Cn1c(SCc2cccc(F)c2F)cc(=O)c2ccccc21)N(CCn1ccnc1)Cc1ccc(-c2ccc(C(F)(F)F)cc2)cc1	0%
O=C(Nc1ccc(Cn2ncc(N3CCCNCC3)c(Cl)c2=O)cc1)Nc1ccc(-c2ccccc2)cc1	0% and 8%
O=C(OCc1ccccn1)c1nc2ccccc2[nH]1	0%

SMILES	inhibition
O=C(NCc1cccs1)[C@H](Cc1ccccc1)Nc1ccnc(NCCc2ccccc2)n1	0%
Cc1cc(N2CCCC2)nc(NC(=N)Nc2cccc(C(F)(F)F)c2)n1	1%
Cn1ncc2ccc(Nc3nccc(-c4ccc5c(c4)c(N)nn5C)n3)cc21	0%
Cn1c(Cc2ccccc2)nnc1Sc1ccc(C#N)c([N+](=O)[O-])c1	0%
O=C(NCCN1CCCC1)c1cccc(-c2ccc(-c3nc4cc(F)ccc4[nH]3)cc2)c1	0%
CCOc1ccc2nc3cc(NC(=O)c4ccco4)ccc3c(N)c2c1	0%
Cc1cccc2nc(-c3ccc(-c4cccc(CN5CCN(c6ccncc6)CC5)c4)s3)[nH]c12	6%
Cc1ccc(CN2CCN(Cc3cccc(NC(=O)c4cccs4)c3)CC2)cc1C	2%
CCN(CC)CCCC(C)Nc1c2ccccc2nc2c1ccc1ccccc12 (centres undefined)	3%
CCOc1ccccc1NC(=O)C(Sc1nc(C)cc(C)c1C#N)c1ccccc1 (centres undefined)	0%
O=C(/C=C/c1ccc(Cl)c(Cl)c1)NCCCCCN1CCC(CCNC(=O)Cc2ccc(Cl)cc2)CC1	0%
COc1ccc(CN2CCCN(Cc3cccc(NC(=O)c4ccc(Cl)c(Cl)c4)c3)CC2)cc1	5%
CCN(CCCN1CCCCC1)c1cc(C)nc(Nc2cccc(C(F)(F)F)c2C)n1	0%
COc1ccc2nc3cc(Cl)ccc3c(NCCCCNc3c4ccc(Cl)cc4nc4ccc(OC)cc34)c2c1	6%
CS(=O)(=O)NCCCNCc1cccc(-c2ccc(-c3nc4ccccc4[nH]3)s2)c1	6%
O=C(NCc1ccc(F)cc1)Nc1ccc(-c2cccc(-c3nc4cc(C(F)(F)F)ccc4[nH]3)c2)cc1	3%
O=C(Nc1cccc(C(F)(F)F)c1)c1ccc(S(=O)(=O)NCC2CCN(CC3CCCCC3)CC2)cc1	0%
N[C@@H](Cc1cc(I)c(Oc2ccc(O)c(C(=O)O)c2)c(I)c1)C(=O)O	0%
CC(C)CNCc1ccc(-c2ccc(CNC3CCN(Cc4ccccc4)CC3)cc2)cc1	4%
CC1(C)N=C(N)N=C(N)N1c1ccc(Cl)cc1	0%
